Mtb hypoxia inh = inhibitors of hypoxia-regulated fluorescent reporter in Mycobacterium tuberculosis; M. tuberculosis hypoxia-regulated fluorescent reporter, fluorescence; fluorescence inhibition, % (concentration not given with the values); 0.1% of 300,000 active; in the data active = fluorescence inhibition mostly above about 23%, no sharp cut-off; inactive = mostly below about 17%
TcdB GH inh = TcdB glycohydrolase inhibition; 0.24% of 350,000 active; inhibition, % at 9.99 µM; P18177; TcdB glycohydrolase enzymatic assay, plate reader; in the data active = inhibition above about 10%
Sa ugtP lethal = compounds lethal to S. aureus RN4220 ugtP deletion mutant; 0.54% of 330,000 active; growth inhibition, % (concentration not given with the values); OD600 growth, 16 h; in the data active = growth inhibition above about 68%
Yp Topo-I inh = Y. pestis Topo-I inhibition via cleavage products | Y. pestis Topo-I cleavage product accumulation, plate reader | activity, % at 10 µM | 0.064% of 360,000 active; in the data active = activity above about 50%, passing the limit was not always enough
Mtb BioA inh = BioA (M. tuberculosis) enzyme inhibition; 0.096% of 360,000 active; inhibition, % at 9.99 µM; purified M. tuberculosis BioA enzyme, plate reader; in the data active = inhibition above about 40%
Sa RN4220 lethal = S. aureus RN4220 growth inhibition; OD600, 16 h; 0.33% of 330,000 active; inhibition, % (concentration not given with the values); in the data active = inhibition above about 85%
A number is an active result; - = inactive; ? = inconclusive; . = no result given; + = active, no number. Only some compounds are listed: those with a hit (about 0.75% of all), similar ones and a draw of the others.

SMILES | Mtb hypoxia inh | TcdB GH inh | Sa ugtP lethal | Yp Topo-I inh | Mtb BioA inh | Sa RN4220 lethal
CN(CC(=O)Nc1ccccc1Oc1ccccc1)Cc1ccccc1F | - | . | - | 60 | . | -
COc1ccc(-c2ccc3c(c2)[C@@H]2[C@@H](CCN2C(=O)C2CC2)[C@H](CO)N3C)cc1 | . | 13 | . | . | - | .
O=C(O)c1ccc(NN=C/C=C/c2ccc([N+](=O)[O-])o2)cc1 | 68.3 | . | - | . | . | -
CCc1ccc(Nc2n[n+](-c3ccccc3)c(-c3ccc(SC)cc3)s2)cc1 | - | - | - | - | - | -
O=C1OC(CN2CCOCC2)CN1N=Cc1ccc([N+](=O)[O-])o1 (centres undefined) | - | - | 100 | - | - | 100
CCOC(=O)c1c(NS(=O)(=O)c2ccc(Br)cc2)sc2c1CCC2 | . | . | 98.0 | - | - | 112.1
COc1ccc(CCNC(=O)CCCn2nc(C)n3ccnc3c2=O)cc1OC | - | 14.4 | - | - | - | -
C=C(C)C(=O)N1CC2(CC(c3cccc(NC(=O)C(C)=CC)c3)=NO2)CC1C(N)=O (centres undefined) | - | . | - | . | . | -
CCCOP(=O)(O)c1c([N+](=O)[O-])cc(C(F)(F)F)cc1[N+](=O)[O-] (tested in a mixture with another compound) | - | - | - | - | - | -
CC(C)(C)c1cc([N+](=O)[O-])cc(C(C)(C)C)c1O | - | - | 93 | . | . | 88
COc1ccc(/C=C/c2ccc3c(Br)ccc(O)c3n2)cc1 | - | - | - | - | - | -
Cc1ccc(CSc2nc3ccsc3c(=O)n2Cc2ccccn2)cc1 | - | . | 87 | ? | - | -
CCCCCCCC(=O)N1CCN(c2cc3c(cc2F)c(=O)c(C(=O)O)cn3CC)CC1 | - | - | 99 | - | - | 95
Cc1cc(/C=C(\C#N)C(=O)N2CCCCC2)cc(C)c1O | - | 12 | - | - | - | -
O=C(C=Cc1ccc(Cl)cc1)c1ccc([N+](=O)[O-])o1 | . | . | 99 | . | . | -
COc1ccccc1NS(=O)(=O)c1cccc(C(=O)NN=Cc2ccc([N+](=O)[O-])o2)c1 | - | . | 99 | . | . | 98
O=C1NCCCC1C(=O)NN=Cc1cc([N+](=O)[O-])ccc1O (centres undefined) | - | . | - | . | . | 90
CCCCCCn1ccc(=N)cc1 | . | . | - | - | . | -
CC1CC2C3CC(F)C4=CC(=O)C=C[C@]4(C)[C@@]3(F)C(O)C[C@]2(C)[C@@]1(O)C(=O)COC(=O)C(C)(C)C (some centres undefined) | - | . | - | . | . | -
O=C(Nc1nc2c(F)cc(F)cc2s1)c1ccc([N+](=O)[O-])o1 | - | - | - | - | - | -
C=CCOC(=O)C(=O)C=Cc1c(C)n(C)n(-c2ccccc2)c1=O | - | . | - | . | . | -
CC1(C)c2[nH]c3ccccc3c2CC2C(=O)N(c3ccc(F)cc3F)C(=O)N21 (centres undefined) | - | . | - | . | . | -
COC(=O)NN=Cc1cc2c(cc1Br)OCO2 | - | . | - | . | . | -
COc1ccc(C)cc1N(CC(=O)Nc1ccc(S(=O)(=O)N2CCOCC2)cc1)S(C)(=O)=O | - | - | - | - | - | -
O=C(COC(=O)c1ccc2c(c1Cl)C(=O)c1ccccc1C2=O)NC1CCCCC1 | - | - | - | - | . | -
SMILES | Mtb hypoxia inh | TcdB GH inh | Sa ugtP lethal | Yp Topo-I inh | Mtb BioA inh | Sa RN4220 lethal
COc1cc(OC)c(NC(=O)C(=O)CC(=O)c2ccc(C)cc2C)cc1Cl | - | - | - | - | - | 84.6
CCOc1ccc(NC(=O)c2cccs2)c([N+](=O)[O-])c1 | - | . | - | - | - | -
CCN(CC)c1ccc(N2C(=O)CSC2=S)cc1 | - | - | 33 | - | - | -
Cc1ccc2c(c1)/C(=C/c1ccccc1C)C(=O)N2 | - | 12 | - | - | - | -
C=CCNC(=O)c1cn(CC)c2cc(N3CCN(C(=O)c4ccco4)CC3)c(F)cc2c1=O | - | - | 98 | - | - | 94
O=C(NC(=S)NNC(=O)c1ccccc1F)c1cccnc1 | - | 15 | - | - | - | -
Cc1ccc(S(=O)(=O)Nc2nc(C)c(C(=O)NN=Cc3ccccc3)s2)cc1 | - | . | - | . | . | -
Cc1ccc(NC(=O)c2ncn(CCCNCc3ccccc3)n2)cc1C | . | - | . | - | - | .
CC(C)(C)OC(=O)N1CCN(C(=O)C(Cc2ccc(O)cc2)n2cc(CCO)nn2)CC1 (centres undefined) | - | . | - | . | . | -
O=C(O)CN1C(=O)/C(=C\c2cn(-c3ccccc3)nc2-c2ccccc2)SC1=S | . | . | . | - | - | .
CC(=O)c1cccc(-c2ccnc3c2CC(C(=O)NCc2ccc(F)c(F)c2)O3)c1 (centres undefined) | . | - | . | - | - | .
Cc1ccc(NC(=S)NC(=O)C2CCCCC2)c(Br)c1 | - | - | 87 | - | - | -
Nc1nc(NCCOCCO)nc(N2CCCCCC2)c1[N+](=O)[O-] | - | - | 94.5 | - | . | -
O=C(O)C=CC(=O)O | - | . | - | . | . | -
CCOc1cc(C=O)c(Br)cc1OC1CCCC1 | . | . | 87 | - | - | -
CCOC(=O)c1cc2c(C(F)(F)F)cc(-c3ccccc3)nc2o1 | - | . | - | - | . | -
COc1cc(C(=O)NN=Cc2ccc(OC(=O)c3ccccc3Cl)c(OC)c2)ccc1O | - | . | - | . | . | -
Cc1ccccc1OCC(=O)NN=Cc1ccc([N+](=O)[O-])o1 | - | . | - | . | . | -
Cc1ccc(OCc2cc(C(=O)N3CCc4sccc4C3)no2)cc1C | - | - | - | 53.6 | - | -
COC(=O)C1=C(c2ccc(F)cc2OCc2ccccc2)C[C@@H]2CC[C@H]1N2C(=O)NCCOc1ccccc1 | . | 10 | . | - | - | .
O=C(NN=Cc1cc([N+](=O)[O-])ccc1O)C1CCCCC1 | - | . | 86 | . | . | 95
O=C(NN=Cc1cccs1)c1ccc2ccccc2c1 | - | . | - | . | . | -
C#CCOCCOCCOCCNc1nc(N2CCN(C(=O)C(CCCCN)n3cc(CCCC)nn3)CC2)nc(N2CCN(C(=O)C(C(C)C)n3cc(CCO)nn3)CC2)n1 (centres undefined) | - | . | - | . | . | -
CCN(CC)c1ccc(/C=C2\C(=O)NC(=S)N(c3ccc(OC)cc3OC)C2=O)o1 | 54 | . | - | - | - | -
CCC(C)n1c(=O)c(C(=O)Nc2ccccc2S(N)(=O)=O)c(O)c2ccccc21 (centres undefined) | . | . | - | - | - | 103
SMILES | Mtb hypoxia inh | TcdB GH inh | Sa ugtP lethal | Yp Topo-I inh | Mtb BioA inh | Sa RN4220 lethal
COc1cc(/C=C/C(=O)OCC(=O)N(C)Cc2ccccc2)ccc1O | - | 11 | - | - | - | -
Cc1ccccc1COCC(CC(C)C)N1CCN(C(=O)c2cccc(C(F)(F)F)c2)CCC1=O (centres undefined) | - | . | - | . | . | -
CC(C)CCn1c(=O)c2ccccc2n2c(CCl)nnc12 | 36 | - | - | - | . | -
CC(C)COc1ccc(-c2nn(-c3ccccc3)cc2/C=C2/SC(=S)N(CC(=O)O)C2=O)cc1 | - | - | - | - | - | 98.3
COC(=O)C(O)(c1ccc(NC(=S)NC(=O)c2ccc(Cl)cc2Cl)cc1)C(F)(F)F (centres undefined) | - | - | 85.9 | - | . | -
C=CCc1ccc(OCCOc2cccc(C=Nn3cnnc3)c2)c(OC)c1 | . | . | - | . | . | -

Screens (PubChem BioAssay)
